# “And” between values parts separate entries of the source, which are not always exact repeats. Equal entries are not always repeated. The source made the active and inactive calls. The calls were made as follows: active = hit-call score of the fitted dose curve at least 0.9, where 1 is the maximum; inactive = score below 0.9.
# Read-out: CD40, CD40 (gene 958)
# Test: BSK_SAg_CD40: BioMAP Diversity Plus: SAg Assay for CD40 Biomarker Activity (AID 2283088)
# Settings: primary human HUVEC with PBMC; actives raise or lower the signal
# Description: BSK_SAg is a cell-based, multiplexed-readout assay that uses umbilical vein endothelium and peripheral blood mononuclear cells, a human vascular primary cell co-culture, with measurements taken at 24 hours after chemical dosing in a 96-well plate.BSK_SAg_CD40 is one of 10 assay component(s) measured or calculated from the BSK_SAg assay. It is designed to make measurements of enzyme-linked immunosorbent assay, a form of binding reporter, as detected with fluorescence intensity signals by Enzyme-linked immunosorbent assay technology.Data from the assay component BSK_SAg_CD40 was analyzed into 1 assay endpoint. This assay endpoint, BSK_SAg_CD40, was analyzed with bidirectional fitting relative to DMSO as the negative control and baseline of activity. Using a type of binding reporter, gain or loss-of-signal activity can be used to understand changes in the signaling as they relate to the gene CD40. Furthermore, this assay endpoint can be referred to as a primary readout, because this assay has produced multiple assay endpoints where this one serves a signaling function. To generalize the intended target to other relatable targets, this assay endpoint is annotated to the cytokine intended target family, where the subfamily is inflammatory factor.
# The levels of cell surface (or secreted, indicated by the prefix "s") biomarker endpoints were measured by ELISA. Overt cytotoxicity to cells in confluent adherent cultures (all systems other than the BT system) was assessed by measuring total protein levels using sulforhodamine B (SRB) staining in parallel cultures at the time of biomarker measurements, indicated as SRB endpoints. For proliferation assays for adherent cell types, individual cell types are cultured at sub-confluence and relative cell numbers quantified by SRB staining at time points optimized for each system (48 h: 3C and CASM3C systems; 72 h: BT and HDF3CGF systems; 96 h: SAg system). SRB was performed by staining cells with 0.1% SRB after fixation with 10% TCA and reading wells at 560 nm.Viability and proliferation of PBMC (T cells) was quantified by Alamar Blue reduction for the SAg and BT systems. For PBMC viability (referred to as PBMC Cytotoxicity within the assay endpoint names), cells were plated (75,000/well in a 96-well plate) and then chemical samples added for 1 h before addition of activators, SEB and TSST-1 (20 ng/mL final concentration each). Cells were incubated for 90 h. Then, Alamar Blue (20 uL/well) (Invitrogen, Cat DAL1100) was added for 6 h, and the plates were read with a fluorescence microplate reader at 546/580 nm (excitation/emission). For PBMC proliferation, cells were plated and activated as above but incubated for only 16 h prior to addition of Alamar Blue. Plates were read after 6 h.
Compound,outcome,AC50
Clc1ccc(-c2ccccc2)cc1,inactive,–
O=S(=O)(c1ccccc1)c1ccccc1,inactive,–
CC(C)(C)C(O)C(Oc1ccc(-c2ccccc2)cc1)n1cncn1 (configuration not stated),inactive,–
Cc1ccc(OP(=O)(Oc2ccc(C)cc2)Oc2ccc(C)cc2)cc1 (tested in a mixture with another compound),–,20 µM (active)
O=[N+]([O-])c1ccc(Cl)cc1,inactive,–
CC(=O)/C=C/c1ccccc1,inactive,–
O=P1(NCCCl)OCCCN1CCCl (configuration not stated),inactive,–
CCCC[N+](CCCC)(CCCC)CCCC,inactive,–
CCCOC(=O)c1ccccc1C(=O)OCCC,inactive,–
CC(C)CCCCCCCOP(=O)(Oc1ccccc1)Oc1ccccc1,–,26.2 µM (active)
CC1(C)[C@H](C(=O)O[C@H](C#N)c2cccc(Oc3ccccc3)c2)[C@@H]1C=C(Br)Br,inactive,–
CC(C)CCCCCCCOC(=O)c1ccccc1C(=O)OCCCCCCCC(C)C,inactive,–
CC(C)(C)C(=O)CCl,inactive,–
O=[N+]([O-])C=Cc1ccccc1,–,20 µM (active)
Oc1cc(Cl)ccc1Cl,inactive,–
COc1ccc(CO)cc1,inactive,–
O=C1C=CC(=O)C=C1,–,29 µM (active) and 27.7 µM (active)
Nc1ccc(-c2ccc(N)c(N)c2)cc1N,inactive,–
O=c1c2ccccc2c(=O)c2c1cc(Cl)c1[nH]c3c([nH]c12)c(Cl)cc1c(=O)c2ccccc2c(=O)c13,inactive,–

Compound,outcome,AC50
Oc1ccc(C2(c3ccc(O)cc3)c3ccccc3-c3ccccc32)cc1,–,11.7 µM (active) and 12.5 µM (active)
[Cd+2].[Cl-].[Cl-],–,30.2 µM (active) and 34.7 µM (active)
C=CC(=O)OCC(CC)CCCC (configuration not stated),inactive,–
O=[N+]([O-])O,inactive,–
N#CCCCCC#N,inactive,–
c1ccc(Nc2ccc3ccccc3c2)cc1,inactive,–
CCC(C)c1cc([N+](=O)[O-])cc([N+](=O)[O-])c1OC(=O)C=C(C)C (configuration not stated),–,7.96 µM (active)
COCC(=O)N(c1c(C)cccc1C)N1CCOC1=O,inactive,–
O=C1C(Cl)=C(Cl)C(=O)C(Cl)=C1Cl,–,25.3 µM (active)
CCCCCCCCCCCC#N,–,27.7 µM (active)
O=c1[nH]c(Cl)c(Cl)cc1Cl,inactive,–
COC(C)(C)CCC[C@H](C)C/C=C/C(C)=C/C(=O)OC(C)C,–,26.8 µM (active)
CCc1cc(C)cc(CC)c1-c1c(OC(=O)C(C)(C)C)n2n(c1=O)CCOCC2,inactive,–
O=C(CCl)c1ccccc1,–,5.77 µM (active)
C=CCN(CC=C)C(=O)C(Cl)Cl,inactive,–
O=C(O)CCCc1ccc(N(CCCl)CCCl)cc1,–,20 µM (active)
CC(C)COP(=O)(OCC(C)C)OCC(C)C,inactive,–
CNC(=O)Oc1cc(C)c(SC)c(C)c1,–,16.7 µM (active)

# Reference: PubChem BioAssay (EPA / NIEHS)
